Reference: article PMC12864922, “TDP-43 directly inhibits mRNA accumulation in neurites through modulation of mRNA stability”
Whole data set: some 9,900 sequences, median “r (bound/input frequency ratio)” near 0.7, cut for the highest 2% near 6.5. The full list was thinned out, with the highest values kept by preference.

B1: ENSMUSG00000031028.668|Tub (ssRNA)
RNA: GGGAGUUCUACAGUCCGACGAUCGCUUCGAUAUCCGCAUGCUAGGCAAAAUUUCUCUAGCUGAGAGCACACUUAGCCAGUUUUCACGCCUAGAACAUAUAUGUCGAUUUGCACAUGAUUGUCUUUUCCUAUUUUGGAGUGGUCAGACAUUUUAUUUUUGUUCAAAAUUAUCUGGAGUUUUAGACAAACUUGCAAAACUGUGCUUUUAUUAAGUGACUUUUUGAAUAAACUUUUUGGUAUUCUGAAGCAAAUGUAUUUAUUUAUUGGUAUGUGCAAUGACAAACUUGGUAUUUUCCCAUAAUGACUCUUGCGGUCGCACUAGUGUGGAAUUCUCGGGUGUCAAGG
B2: ENSMUSG00000061578.140|Ksr2 (ssRNA)
RNA: GGGAGUUCUACAGUCCGACGAUCGCUUCGAUAUCCGCAUGCUAGGCUGUGGCAAGAGAGUUCUGGUGUGUUCUCUCUGUGGGGCUAGCAAUGCCGGGGUUAAGUUCUCCCUCGGUGAUGGAGACGGUCCUGGGUAUGCAUGAUGGGUUACAUGGGUGUGUGUGUGUGUGUAACUGUUUACAAUGGUCUCCCUGCCUCUCACGGGCUGUGUUCCAGGAGAAUGCACAUAGAGAGGUUCUGUGGUCUCUGCUGUCGCCUGGUGCUGAAUCCUGAGUGGUUUCCCCACUGAGGACCCUGUGACCCUCUCUUGCGGUCGCACUAGUGUGGAAUUCUCGGGUGUCAAGG
B3: ENSMUSG00000061578.854|Ksr2|32:36 (ssRNA)
RNA: GGGAGUUCUACAGUCCGACGAUCGCUUCGAUAUCCGCAUGCUAAGAGCAAUACAGGAAAAGGUCAGGGGUGAGAACACACAUUGCCACUUCCUCCAGCUAGGACCUUUGAGCAUCACAUUGUGAAGCCAUCCAGGGACUUGGGGGUUAGGUCAGAGGUAUCAAUACAUCUCCGGAAACAUCGUCACAGAUACCUAGAGGUACUUCAUUGAUCCCUUGAAAAGCAUGUCUUAAUUCUGUUAAGAUGUCAAUCAAGAUUACACAUCUCACUGCUUCACAGGCCAUCAGGGCCCCAUUCUGAGGUCCUCUUGCGGUCGCACUAGUGUGGAAUUCUCGGGUGUCAAGG
B4: ENSMUSG00000090935.379|Synj2bp (ssRNA)
RNA: GGGAGUUCUACAGUCCGACGAUCGCUUCGAUAUCCGCAUGCUAAGAUGCAGGGAUAUUGGUGAGGUGGGAGCUGUCCUGUUUAUGUAACAUCUAAGUUGGUUUUAGAGUACUGAGGAUAGUUGAACCAAGCCUAUUUUUUUUCCACUUUAACAAAAUAAUUUCCUUCUUUUCAGUAAAUUGGCCAGACUAUUAUUUUGACAUAAGAUUAUGAAGAGUUUUCCCGACAGUCUAGCAGUCACUUAACAGAUGUUGAUUGCACAUUAGUUUUGUCAGGACACCUUUAUAAAAAGAGAAAUGCACAUCUCUUGCGGUCGCACUAGUGUGGAAUUCUCGGGUGUCAAGG
B5: ENSMUSG00000061578.1219|Ksr2 (ssRNA)
RNA: GGGAGUUCUACAGUCCGACGAUCGCUUCGAUAUCCGCAUGCUACAGCAUGCUUCACUCUAUGAAUGAGCCGCUGGGAUAUUGACAUGGAGAUGUGUUGAUGGAAAAAGCCUCCACACCCAACAUAACUCUCCAGAGAGAUAUUGAAAGUGAUGGGCAGAGAGUCUGACAAUGACCCAGGGGUCAUUGUGAGUCCUAGGCUGAAUCUGUAAUGGGGUCCAAAGUGCAGGAGAGACUGCAUUCACCUUGUUGGUGGGGUGGGGCUUCUUUCAUUACUUUAAGUAUCUGUAUGGGCUUGAGGCAUGCUCUUGCGGUCGCACUAGUGUGGAAUUCUCGGGUGUCAAGG
B6: ENSMUSG00000090935.669|Synj2bp (ssRNA)
RNA: GGGAGUUCUACAGUCCGACGAUCGCUUCGAUAUCCGCAUGCUAUGGAGUGAGAUGAGUGUGUGCCAGCCAGCAACUCUGUCCUUCUAGGUAACUGGUUCAUGCUGAACCUUGAGAUUCACCACUGUCAGGAGCUCUCUCUCUCUGCUUAGAAUCAUCCAGACAGCGGGCUGGUCAGCCCACAUUAAAUAAGAACAUGUGGGACUAGAAUUCAGUCAACAAUGACAUGUUUCAUCAGGUGGUUAAAAUGUACAGAUUCUGUUGGAAAUGUUCCAUGGUAUUUCAAUAGCCAGAAUGAAGAACUGCUCUUGCGGUCGCACUAGUGUGGAAUUCUCGGGUGUCAAGG
B7: ENSMUSG00000061578.1443|Ksr2 (ssRNA)
RNA: GGGAGUUCUACAGUCCGACGAUCGCUUCGAUAUCCGCAUGCUAGCAAGUAGGAUGGAUGGAUGAGUGAGUGGAUAGGUAGGUAUAUAAAUGGAUGGAUGGGUGAUGGAUGGGUAAAUGAAUGGAUAGGUAUGUGAAUGAAUGGAUGAUGGAUGAAUGGAUGGGUAGGUGGGUAGAUAGGUAUAUGAAUGAAUGGAUGAAUGGAUGGGUGAAUGGAUGGAUAGGUAUGUGAAUAAAUGGAUGGAUGGAUGGAUUGAUUUGUGAAUGAAUGGAUGAAUGGAUGGGUAGGUGGGUGGAUGCAUAGGCUCUUGCGGUCGCACUAGUGUGGAAUUCUCGGGUGUCAAGG
B8: ENSMUSG00000061578.1449|Ksr2 (ssRNA)
RNA: GGGAGUUCUACAGUCCGACGAUCGCUUCGAUAUCCGCAUGCUAGGUAUAUAAAUGGAUGGAUGGGUGAUGGAUGGGUAAAUGAAUGGAUAGGUAUGUGAAUGAAUGGAUGAUGGAUGAAUGGAUGGGUAGGUGGGUAGAUAGGUAUAUGAAUGAAUGGAUGAAUGGAUGGGUGAAUGGAUGGAUAGGUAUGUGAAUAAAUGGAUGGAUGGAUGGAUUGAUUUGUGAAUGAAUGGAUGAAUGGAUGGGUAGGUGGGUGGAUGCAUAGGCAAGUAGAUGAAUGAAUAUGUGGGUAGAAGGGUGAGCUCUUGCGGUCGCACUAGUGUGGAAUUCUCGGGUGUCAAGG
B9: ENSMUSG00000061578.1454|Ksr2 (ssRNA)
RNA: GGGAGUUCUACAGUCCGACGAUCGCUUCGAUAUCCGCAUGCUAGGGUAAAUGAAUGGAUAGGUAUGUGAAUGAAUGGAUGAUGGAUGAAUGGAUGGGUAGGUGGGUAGAUAGGUAUAUGAAUGAAUGGAUGAAUGGAUGGGUGAAUGGAUGGAUAGGUAUGUGAAUAAAUGGAUGGAUGGAUGGAUUGAUUUGUGAAUGAAUGGAUGAAUGGAUGGGUAGGUGGGUGGAUGCAUAGGCAAGUAGAUGAAUGAAUAUGUGGGUAGAAGGGUGAGUGGGUGGAUGAAUGGAUGGAUAGGUUGGUACUCUUGCGGUCGCACUAGUGUGGAAUUCUCGGGUGUCAAGG

target: TDP-43 (Homo sapiens, UniProt Q13148 1-414); assay: RNA Bind-n-Seq with designed 260-mer pool; 25 mM Tris-HCl, 150 mM KCl, 3 mM MgCl2, BSA (printed 500 mg/mL), 20 units/mL SUPERase IN; pH not stated; 500 nM RNA pool, 1 h, 4 C; TDP-43 5, 50, 500 nM; high values mean tight binding; details: protein: recombinant; tags: SBP (GST cleaved off with PreScission; pGEX-GST-SBP)
Sequence (Q13148 whole entry): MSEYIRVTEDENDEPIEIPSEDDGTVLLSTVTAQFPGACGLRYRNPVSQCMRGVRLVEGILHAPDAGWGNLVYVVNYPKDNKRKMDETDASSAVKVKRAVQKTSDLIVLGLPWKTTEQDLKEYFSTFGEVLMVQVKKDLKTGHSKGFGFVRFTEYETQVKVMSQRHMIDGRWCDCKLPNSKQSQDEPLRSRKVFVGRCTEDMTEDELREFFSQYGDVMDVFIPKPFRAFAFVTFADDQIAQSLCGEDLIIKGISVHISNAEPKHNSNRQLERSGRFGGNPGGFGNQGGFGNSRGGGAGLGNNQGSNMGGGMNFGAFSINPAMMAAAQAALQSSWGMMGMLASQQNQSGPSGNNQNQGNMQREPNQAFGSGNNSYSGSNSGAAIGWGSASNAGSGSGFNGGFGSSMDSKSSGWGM
Outline: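 Duplicate measurements used two independent batches of recombinant SBP-tagged TDP-43, which was captured on streptavidin beads at 5, 50 or 500 nM. The beads were incubated with 500 nM of an in vitro-transcribed 260-nt 3′ UTR oligo pool for 1 h at 4 °C in 25 mM Tris-HCl, 150 mM KCl, 3 mM MgCl2, BSA and SUPERase IN. After washing, biotin elution, reverse transcription, PCR amplification and sequencing, binding was expressed as R: each oligo's normalized read abundance in the bound sample over its abundance in input.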

Binder	binding signal
B1	0.159 R (bound/input frequency ratio)
B2	5.07 R (bound/input frequency ratio)
B3	0.103 R (bound/input frequency ratio)
B4	0.043 R (bound/input frequency ratio)
B5	0.535 R (bound/input frequency ratio)
B6	1.53 R (bound/input frequency ratio)
B7	9.18 R (bound/input frequency ratio)
B8	3.93 R (bound/input frequency ratio)
B9	2.48 R (bound/input frequency ratio)
